Consider eight compounds from PubChem BioAssay (NCI).

Test systems include NCI-H23 lung; NCI-H226 lung; NCI-H322M lung; HOP-62 NSCLC; NCI-H460 lung; HOP-92 NSCLC; NCI-H522 lung; A549/ATCC NSCLC; 786-0 renal; COLO 205 colon; DU-145 prostate; K-562 leukemia; MALME-3M melanoma; MDA-MB-231 breast; RXF 393 renal; SF-268 CNS; SF-295 CNS; SF-539 CNS; UACC-257 melanoma; M14 melanoma.
Holding throughout (assay): NCI-60 one-dose screen, 48 h (100 = growth as untreated, 0 = no growth, -100 = all killed)
Holding throughout (conditions): 10 µM unless noted

Each structure is given as a SMILES string. About 83,000 compounds went through this panel and 20% of them were active in at least one assay; those are over-represented in the sample as a whole.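 Percent growth is the endpoint: 0 to 100 indicates growth inhibition (40 means 60% inhibition), 0 means no net growth, and negative values indicate cell death.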 A number with no mark means an inactive call. Active and inactive are the calls of the source. The calls were made as follows: active = growth percent below 10; inactive = the rest.

Turning to `COc1ccc2cc(-c3cnc4nonc4n3)ccc2c1`, the growth is 30.6% in the experiment on NCI-H23 lung; 52.6% with NCI-H226 lung; 54.5% in the experiment on NCI-H322M lung; 37.4% in the experiment with HOP-62 NSCLC; 74.4% in the experiment with NCI-H460 lung; 80.8% with HOP-92 NSCLC. Moreover, the growth is 7.22% (active) in the experiment on NCI-H522 lung; 36% in the experiment on A549/ATCC NSCLC; 41.4% in the experiment on 786-0 renal; 16.8% with COLO 205 colon; 62.9% in the experiment with DU-145 prostate; 13.6% with K-562 leukemia. In addition, the growth in the experiment on MALME-3M melanoma is 48.3%; with MDA-MB-231 breast, 76.4%; in the experiment with RXF 393 renal it was 23.4%; with SF-268 CNS it was 36.6%; in the experiment with SF-295 CNS, 31.4%; in the experiment with SF-539 CNS, -16% (active). In addition, the values for the growth in the experiment with UACC-257 melanoma and in the experiment with M14 melanoma were 42% and 10.7%, respectively.

As for `COc1ccc(C/C(C)=C(/c2ccc(OCCN3CCCCCC3)cc2)c2ccc(OC(=O)NCc3ccccc3)cc2)cc1`, the growth in the experiment with NCI-H23 lung was 86.4%; in the experiment on NCI-H226 lung, 101%; in the experiment on NCI-H322M lung it was 93.2%; in the experiment on HOP-62 NSCLC it was 91.1%; in the experiment with NCI-H460 lung, 70.7%; with HOP-92 NSCLC it was 56%. The growth is 75.2% with NCI-H522 lung; 77% with A549/ATCC NSCLC; 83.5% in the experiment with 786-0 renal; 85.7% in the experiment on COLO 205 colon; 95.6% in the experiment with DU-145 prostate; 28% with K-562 leukemia. In addition, the growth with MALME-3M melanoma is 95.2%; with MDA-MB-231 breast, 83.9%; with RXF 393 renal, 84%; in the experiment with SF-268 CNS it was 88.4%; in the experiment on SF-295 CNS, 98.2%; in the experiment with SF-539 CNS it was 96.7%. Also, the growth was 94.7% in the experiment with UACC-257 melanoma and 95.6% in the experiment with M14 melanoma.

As for `N=c1c2c(=N)n3c(nc2nc2n1-c1ccccc1Sc1ccccc1-2)sc1cc(Cl)ccc13`, the growth in the experiment on NCI-H23 lung is 7.38% (active); in the experiment on NCI-H226 lung it was 32.9%; in the experiment on NCI-H322M lung, 47.1%; in the experiment with HOP-62 NSCLC it was 76.8%; with NCI-H460 lung, 13.8%; with HOP-92 NSCLC, -14.1% (active). For the same compound, the growth with NCI-H522 lung was 4.09% (active); in the experiment with A549/ATCC NSCLC, 14%; with 786-0 renal, 30%; with COLO 205 colon, 44.8%; in the experiment on DU-145 prostate, 32.4%; with K-562 leukemia, 34.9%. For the same compound, the growth was 12.7% with MALME-3M melanoma; 32.1% with MDA-MB-231 breast; 26.5% with RXF 393 renal; 38.3% with SF-268 CNS; 12.8% in the experiment on SF-295 CNS; 55.4% in the experiment with SF-539 CNS. Besides, the growth in the experiment with UACC-257 melanoma is -5.42% (active); in the experiment with M14 melanoma, 28.8%.

On to `Cc1nn(-c2ccccc2)c(/N=C/N(C)C)c1/C=C/C(=O)c1ccc(Cl)cc1`, for which the growth is 96.9% in the experiment with NCI-H23 lung; 98.3% in the experiment with NCI-H226 lung; 101% with NCI-H322M lung; 93.2% in the experiment on HOP-62 NSCLC; 103% with NCI-H460 lung; 78% in the experiment with HOP-92 NSCLC. The growth in the experiment with NCI-H522 lung is 78.4%; in the experiment with A549/ATCC NSCLC, 108%; with 786-0 renal, 103%; in the experiment on COLO 205 colon it was 110%; in the experiment with DU-145 prostate it was 122%; with K-562 leukemia it was 59.6%. The growth in the experiment on MALME-3M melanoma is 90.1%; in the experiment with MDA-MB-231 breast, 77.2%; in the experiment on RXF 393 renal it was 97.8%; with SF-268 CNS, 118%; with SF-295 CNS it was 106%; in the experiment on SF-539 CNS, 101%. Moreover, the growth in the experiment on UACC-257 melanoma was 119%; in the experiment on M14 melanoma, 94.7%.

For the compound `C=C1C(=O)O[C@H]2[C@H]1CC/C(CNC(=O)c1cc3ccccc3[nH]1)=C\CC[C@@]1(C)O[C@@H]21`, the growth was -42.3% (active) in the experiment on NCI-H23 lung; -42.9% (active) in the experiment on NCI-H226 lung; 63.8% with NCI-H322M lung; 9.39% (active) in the experiment with HOP-62 NSCLC; -19.7% (active) in the experiment on NCI-H460 lung; -51.1% (active) with HOP-92 NSCLC. The growth was -75.4% (active) in the experiment on NCI-H522 lung; 9.2% (active) in the experiment with A549/ATCC NSCLC; -67.3% (active) in the experiment on 786-0 renal; -83.3% (active) with COLO 205 colon; -87.7% (active) in the experiment with DU-145 prostate; -20.6% (active) with K-562 leukemia. Moreover, the growth with MALME-3M melanoma was -28.9% (active); in the experiment with MDA-MB-231 breast it was -46.6% (active); in the experiment on RXF 393 renal it was -76% (active); in the experiment with SF-268 CNS, -27.3% (active); in the experiment on SF-295 CNS, 42.3%; in the experiment on SF-539 CNS, -77.1% (active). The growth is -49.2% (active) in the experiment on UACC-257 melanoma and -57.1% (active) in the experiment with M14 melanoma.

On to `C(/C=C/c1ccccc1)=Nc1ccc(CCc2ccc(N=C/C=C/c3ccccc3)cc2)cc1`, for which the growth in the experiment with NCI-H23 lung was 85.2%; in the experiment with NCI-H226 lung it was 95.9%; in the experiment with NCI-H322M lung it was 97.6%; with HOP-62 NSCLC it was 98.2%; in the experiment on NCI-H460 lung it was 54.8%; in the experiment on HOP-92 NSCLC it was 107%. Moreover, the growth in the experiment with NCI-H522 lung was 76.6%; in the experiment with A549/ATCC NSCLC, 104%; in the experiment with 786-0 renal, 106%; in the experiment with COLO 205 colon it was 101%; in the experiment on DU-145 prostate, 25.6%; in the experiment with K-562 leukemia, 78.3%. For the same compound, the growth in the experiment on MALME-3M melanoma was 115%; in the experiment on MDA-MB-231 breast it was 92%; with RXF 393 renal, 83.8%; in the experiment with SF-268 CNS, 104%; with SF-295 CNS, 73.3%; in the experiment on SF-539 CNS, 108%. Further, the growth with UACC-257 melanoma was 97.9%; in the experiment on M14 melanoma it was 89.9%.

As to `CCCCn1sc(=O)n(Cc2ccc(CNC(=O)OCc3ccc4c(Br)cc(Br)c(O)c4n3)cc2)c1=O`, the growth with NCI-H23 lung is 36.1%; in the experiment with NCI-H226 lung it was 31.6%; with NCI-H322M lung, 46%; in the experiment with HOP-62 NSCLC, 27.1%; in the experiment on NCI-H460 lung, 4.44% (active); in the experiment with HOP-92 NSCLC, 37.8%. In addition, the growth in the experiment with NCI-H522 lung is -7.12% (active); with A549/ATCC NSCLC, 18.9%; in the experiment on 786-0 renal, 92.2%; in the experiment on COLO 205 colon, 114%; with DU-145 prostate, 6.37% (active); in the experiment with K-562 leukemia, 12.8%. Moreover, the growth in the experiment with MALME-3M melanoma was 61.1%; with MDA-MB-231 breast it was 38.6%; in the experiment on RXF 393 renal, 15.9%; in the experiment on SF-268 CNS, 33.9%; in the experiment on SF-295 CNS it was 13.7%; in the experiment on SF-539 CNS, -14% (active). Further, the growth was 48.4% in the experiment with UACC-257 melanoma and 10.4% in the experiment on M14 melanoma.

As for `O=C(/C=C\c1ccco1)/C=C/c1ccco1`, the growth was 98.6% in the experiment with NCI-H23 lung; 98.6% in the experiment on NCI-H226 lung; 117% in the experiment on NCI-H322M lung; 98.1% with HOP-62 NSCLC; 116% in the experiment on NCI-H460 lung; 107% with HOP-92 NSCLC. The growth with NCI-H522 lung was 112%; in the experiment with A549/ATCC NSCLC, 102%; in the experiment on 786-0 renal it was 110%; with COLO 205 colon it was 106%; in the experiment with DU-145 prostate it was 106%; in the experiment with K-562 leukemia it was 111%. In addition, the growth is 112% in the experiment on MALME-3M melanoma; 93.4% in the experiment on MDA-MB-231 breast; 100% in the experiment with RXF 393 renal; 113% with SF-268 CNS; 101% in the experiment on SF-295 CNS; 108% in the experiment with SF-539 CNS. Besides, the growth was 100% in the experiment on UACC-257 melanoma and 105% in the experiment on M14 melanoma.
